Outcome data for 25 compounds are collected here from PubChem BioAssay.

Entries with a potency or affinity are not part of this list. Activity calls are given as the source filed them. No rule for the calls is given here.

The nature of the assay: toxicity toward immortalized ovarian surface epithelium – cell-based, plate reader, dry powder samples, cytotoxicity control for PAX8 inhibitor project, dose response (AID 743045).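 Also: more negative values mean more cell killing.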 The conditions noted are these: IOSE-T80 ovarian epithelial cells; series mostly up to 35 µM.
With `C[C@@H]1CCCCO[C@H](CN(C)C(=O)Nc2ccc(C(F)(F)F)cc2)[C@H](C)CN([C@@H](C)CO)C(=O)c2cc(NS(=O)(=O)c3ccc(Cl)cc3)ccc2O1`, the compound was classed as inactive.

For the compound `C[C@H](O)C#Cc1cnc2c(c1)C(=O)N([C@H](C)CO)C[C@H](C)[C@H](CN(C)Cc1ccc(-c3ccccc3)cc1)O2`, the outcome was inactive.

As for `Cc1ccc(S(=O)(=O)N(C)C[C@@H]2Oc3cc(C#Cc4ccncc4)ccc3S(=O)(=O)N([C@@H](C)CO)C[C@H]2C)cc1`, the compound was called inactive.

Consider `O=C(C[C@@H]1C[C@H]2c3cc(NC(=O)C4CCOCC4)ccc3O[C@H]2[C@H](CO)O1)NCc1ccc(Oc2ccccc2)cc1`, for which the compound was called inactive.

Regarding `C[C@@H]1CCCCO[C@@H](CN(C)Cc2ccc(C(F)(F)F)cc2)[C@H](C)CN([C@H](C)CO)C(=O)c2cc(NS(=O)(=O)c3ccc(Cl)cc3)ccc2O1`, the compound was classed as inactive.

For `Cc1ccc(S(=O)(=O)N(C)C[C@H]2OCCCC[C@@H](C)Oc3ccc(NS(=O)(=O)c4ccc(F)cc4)cc3C(=O)N([C@@H](C)CO)C[C@H]2C)cc1`, the outcome was inactive.

For the compound `C[C@@H]1CCCCO[C@H](CN(C)C(=O)Cc2ccccc2)[C@H](C)CN([C@@H](C)CO)C(=O)c2cc(NC(=O)Nc3ccc(C(F)(F)F)cc3)ccc2O1`, the compound was classed as inactive.

Take `Cc1ccc(S(=O)(=O)Nc2ccc3c(c2)C(=O)N([C@H](C)CO)C[C@H](C)[C@H](CN(C)C(=O)c2ccccc2)OCCCC[C@H](C)O3)cc1`: the compound was classed as inactive.

As to `COc1ccc(S(=O)(=O)Nc2ccc3c(c2)CC(=O)N([C@H](C)CO)C[C@H](C)[C@@H](CN(C)Cc2ccc(-c4ccccc4)cc2)O3)cc1`, the result was inactive.

With `C[C@@H]1CCCCO[C@H](CN(C)S(=O)(=O)c2ccc(Cl)cc2)[C@@H](C)CN([C@@H](C)CO)C(=O)c2cc(NC(=O)CCC(F)(F)F)ccc2O1`, the outcome was inactive.

With `Cc1ccc(S(=O)(=O)Nc2ccc3c(c2)C(=O)N([C@@H](C)CO)C[C@@H](C)[C@H](CN(C)Cc2ccc(Cl)c(Cl)c2)OCCCC[C@@H](C)O3)cc1`, the result was inactive.

Turning to `CN1c2ccc(-c3ccc(C#N)cc3)cc2[C@@H]2[C@@H](CCN2C(=O)NC2CCCCC2)[C@@H]1CO`, the compound was called inactive.

Turning to `C[C@H]1CCCCO[C@H](CN(C)C(=O)Nc2ccc(C(F)(F)F)cc2)[C@@H](C)CN([C@@H](C)CO)C(=O)c2cc(NC(=O)c3ccncc3)ccc2O1`, the call was inactive.

Consider `COc1ccccc1S(=O)(=O)N(C)C[C@@H]1Oc2cc(C#CCC3CCCC3)ccc2S(=O)(=O)N([C@@H](C)CO)C[C@@H]1C`, for which the result was inactive.

Consider `C[C@@H]1CN([C@H](C)CO)C(=O)c2cc(NC(=O)Nc3ccc(F)cc3)ccc2O[C@@H](C)CCCCO[C@H]1CN(C)C(=O)Nc1ccc(F)cc1`, for which the result was inactive.

With `Cc1ccc(S(=O)(=O)N(C)C[C@H]2Oc3ccc(NC(=O)Nc4ccc(C(F)(F)F)cc4)cc3CC(=O)N([C@H](C)CO)C[C@@H]2C)cc1`, the outcome was inactive.

Turning to `CCCN(C)C[C@H]1OCCCC[C@@H](C)Oc2ccc(NC(=O)c3ccccc3)cc2C(=O)N([C@H](C)CO)C[C@H]1C`, the compound was classed as inactive.

Take `C[C@@H]1CN([C@H](C)CO)S(=O)(=O)c2ccc(C#Cc3ccncc3)cc2O[C@H]1CN(C)C(=O)Nc1ccc2c(c1)OCO2`: the outcome was inactive.

As for `C[C@@H]1CN([C@H](C)CO)C(=O)c2cc(NC(=O)Nc3ccc(C(F)(F)F)cc3)ccc2O[C@@H](C)CCCCO[C@H]1CN(C)Cc1ccc(Cl)c(Cl)c1`, the compound was called inactive.

`C[C@H](CO)N1C[C@H](C)[C@H](CN(C)C(=O)NC2CCCCC2)OCCCC[C@H](C)Oc2ccc(NC(=O)Nc3ccc(C(F)(F)F)cc3)cc2C1=O`: the outcome was inactive.

Turning to `C[C@@H]1CN([C@H](C)CO)C(=O)Cc2cc(NC(=O)Nc3ccc(F)cc3)ccc2O[C@@H]1CN(C)Cc1ccc(Cl)c(Cl)c1`, the compound was classed as inactive.

Turning to `C[C@@H]1CN([C@@H](C)CO)C(=O)c2ccccc2-c2ccccc2CO[C@H]1CN(C)Cc1ccccc1C(F)(F)F`, the compound was classed as inactive.

With `Cc1ccc(S(=O)(=O)Nc2ccc3c(c2)C(=O)N([C@@H](C)CO)C[C@H](C)[C@@H](CN(C)C(=O)Nc2ccc(C(F)(F)F)cc2)OCCCC[C@H](C)O3)cc1`, the call was inactive.

As to `Cc1ccc(S(=O)(=O)N(C)C[C@@H]2Oc3c(NC(=O)c4ccc(-c5nccs5)cc4)cccc3C(=O)N([C@@H](C)CO)C[C@@H]2C)cc1`, the compound was called inactive.

As for `C[C@@H]1CN([C@H](C)CO)C(=O)Cc2cc(NC(=O)Cc3ccccc3)ccc2O[C@@H]1CN(C)Cc1ccc(C(F)(F)F)cc1`, the call was inactive.
